# Compounds with a hit are over-represented: about 0.9% of the library has one in this group of screens.
# SRC3 TRFRET art: TR-FRET detection interference compounds, artefact control for PPARgamma SRC-3 recruitment agonists, biochemical, TR-FRET ratio; TR-FRET ratio at 8 µM; AID 1048, 2008; TR-FRET artefact counter-screen, PPARgamma/SRC-3 format; stronger effect = higher value; 99,000 tested, 0.39% active
# SRC1 TRFRET art: TR-FRET detection interference compounds, primary screen, artefact control for PPARgamma SRC-1 recruitment agonists, biochemical, TR-FRET emission ratio | TR-FRET detection artefact counter-screen; stronger effect = higher value | TR-FRET ratio at 8 µM | 99,000 tested, 0.34% active; in the data active = TR-FRET ratio above about 2300
# PPARg SRC-1 ag: PPARgamma agonists recruiting SRC-1 coactivator, primary screen, biochemical; AID 631, 2007; 200,000 tested, 0.41% active; activation, % at 8 µM; Peroxisome proliferator-activated receptor gamma (Homo sapiens), P37231; PPARgamma-SRC-1 coactivator recruitment biochemical assay; in the data active = activation above about 19%;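 also: 0% = DMSO and 100% = reference agonist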
# PPARg SRC3 recr: PPARgamma agonists recruiting SRC-3 coactivator, primary screen, biochemical; activation, % at 8 µM; 200,000 tested, 0.26% active; AID 731, 2007; biochemical PPARgamma/SRC-3 coactivator recruitment assay; in the data active = activation above about 23%;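 also: 0% = DMSO and 100% = reference agonist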
# SRC2 TRFRET art: TR-FRET signal artefacts, primary screen, artefact control for PPARgamma SRC-2 agonist project, biochemical. TR-FRET artefact counter-screen; stronger effect = higher value. TR-FRET ratio at 8 µM. 200,000 tested, 0.4% active. AID 1049, 2008
# PPARg SRC-2 ag: agonists of PPARg-SRC-2 recruitment, primary screen, biochemical, HTS. PPARgamma LBD-SRC-2 recruitment. 200,000 tested, 0.34% active. AID 1032, 2008. activation, % at 8 µM. Peroxisome proliferator-activated receptor gamma (Homo sapiens), P37231; in the data active = activation above about 22%;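 also: 0% = vehicle and 100% = reference agonist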
# PPARg SRC2 conf: agonists of PPARgamma SRC-2 coactivator recruitment, confirmation, biochemical, HTS; AID 1297, 2008; biochemical SRC-2 recruitment by PPARgamma; shares compounds with PPARg SRC3 recr; 790 tested, 52% active; activation, % at 8 µM; in the data active = activation above about 22%;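 also: 0% = vehicle alone and 100% = reference agonist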
# PPARg SRC1 conf: PPARgamma agonists recruiting SRC-1 coactivator, confirmation, biochemical | PPARgamma–SRC-1 coactivator recruitment biochemical assay | 790 tested, 43% active | activation, % at 8 µM | shares compounds with PPARg SRC3 recr; in the data active = activation above about 20%;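 also: 0% = vehicle wells and 100% = reference agonist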
# PPARg SRC3 ag: PPARgamma-driven SRC-3 coactivator recruitment agonists, confirmation, biochemical. shares compounds with PPARg SRC3 recr. biochemical PPARgamma-SRC-3 coactivator recruitment, agonist mode. activation, % at 8 µM. 790 tested, 29% active. AID 1301, 2008; in the data active = activation above about 24%;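 also: 0% = vehicle wells and 100% = reference agonist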
# Active calls of the source: *; · = no result given. Rule as the data show it, unless noted: active = TR-FRET ratio above about 2000; inactive = the rest.
SMILES,SRC3 TRFRET art,SRC1 TRFRET art,PPARg SRC-1 ag,PPARg SRC3 recr,SRC2 TRFRET art,PPARg SRC-2 ag,PPARg SRC2 conf,PPARg SRC1 conf,PPARg SRC3 ag
CS(=O)(=O)c1ccccc1-c1nnc(-c2ccc(Cl)cc2)o1,1694,1928,0.7,1.5,1576,-2.8,·,·,·
CC(C)C(OC(=O)c1cc2occc2n1C)C(=O)NCc1ccc2c(c1)OCO2 (configuration not stated),1951,1700,32.8*,31.1*,1600,13.4,11.0,21.2*,19.9
Cc1ccc(N=Cc2sc(O)c3ccccc23)c(C)c1,·,·,16.4,6.2,1462,7.8,·,·,·
Cc1cc(C2C(C#N)=C(N)SC(N)=C2C#N)c(C)s1,·,·,9.3,15.0,1825,25.2*,0.2,-4.2,1.6
COC(=O)CSc1ncnc2c1sc1nc3c(cc12)COC(C)(C)C3,1809,2109,13.2,12.4,1748,23.8*,17.1,15.5,12.0
O=C(Nc1ccc2oc(-c3ccc(F)cc3)nc2c1)c1ccccc1F,·,·,25.3*,20.6,2348*,27.8*,13.7,12.0,6.2
O=C(O)c1cccnc1SCC(=O)N1CCCCCC1,·,·,19.5*,8.1,1613,4.6,3.9,6.3,1.2
O=c1[nH]c(S)nc2sc3c(c12)CCCC3,2183*,2564*,22.6*,13.4,2002*,29.2*,17.5,11.0,11.8
Cc1ccc(NC(=O)CN2C(=O)C3C4C=CC(C4)C3C2=O)cc1S(=O)(=O)N(C)C (configuration not stated),1756,1934,-2.5,8.3,1549,0.1,·,·,·
O=C(O)c1cccc(NC(=O)c2ccc(S(=O)(=O)c3ccccc3)cc2)c1,1685,1799,1.9,-3.1,1639,7.1,·,·,·
CS(=O)(=O)c1sc2nc(-c3cccs3)cc(-c3ccccc3)c2c1N,·,·,21.6*,25.0,2002*,30.1*,27.5*,21.9*,20.9
COCCn1c(=NC(=O)c2cc(Cl)sc2Cl)sc2cc(S(N)(=O)=O)ccc21,1622,1897,4.6,0.4,1630,3.1,·,·,·
N#CCCSc1ncnc2c1oc1ccccc12,·,·,19.9*,35.7*,2279*,41.1*,30.9*,21.4*,22.1
O=C(NCCCCNC(=O)c1ccc(Cl)s1)c1ccc(Cl)s1,·,·,1.7,-1.2,1432,5.2,·,·,·
CCOc1ccc(C2C(C(=O)c3ccco3)=C(O)C(=O)N2CCCn2ccnc2)cc1 (configuration not stated),·,·,7.6,15.6,1743,18.9,·,·,·
CC(=O)Nc1ccc(NC(=O)CC2Nc3cccc4cccc(c34)NC2=O)cc1 (configuration not stated),·,·,6.0,25.8*,1572,10.5,9.6,12.4,7.0
Cc1ccccc1-n1c(SCC(=O)NCc2cccs2)nc2ccccc2c1=O,1554,1859,6.4,3.0,1580,8.9,·,·,·
Cc1nnc(N2C(=O)C(O)=C(C(=O)c3ccco3)C2c2ccc(C(C)C)cc2)s1 (configuration not stated),2243*,2626*,26.9*,10.1,2173*,32.6*,19.0,12.4,10.5
Cn1nc([N+](=O)[O-])nc1N1CCOCC1,1586,2066,-1.5,-0.2,1475,9.5,·,·,·
C#CCOCCOCCOCCNc1nc(N2CCN(C(=O)[C@H](CCC(=O)O)n3cc(C(N)CC(C)C)nn3)CC2)nc(N2CCN(C(=O)[C@H](CCC(=O)O)n3cc(C(N)CC(C)C)nn3)CC2)n1 (some centres not stated),1724,1939,-1.8,6.7,1663,-3.8,·,·,·
Cc1ccc(CNC(=O)CSc2nc3[nH]ncc3c(=O)[nH]2)cc1,1557,1824,8.0,7.3,1574,6.6,·,·,·
Cc1sccc1C1C(C#N)=C(N)SC(N)=C1C#N,·,·,10.3,33.5*,1861,22.1*,3.5,0.9,5.0
Cc1cc2c(cc(C(=O)OC(C(=O)NCc3ccco3)C(C)C)n2C)o1 (configuration not stated),·,·,-4.4,0.9,1764,10.1,·,·,·
C/C(N)=C(/C#N)C(=O)COC(=O)c1ccccc1C(=O)c1ccc(C)cc1,1617,1906,-1.1,1.2,1710,3.8,·,·,·
CCCCNC(=S)NCCN1CCN(C(=S)NCCCC)CC1,1687,1654,-1.1,2.4,1646,-0.3,·,·,·
SMILES,SRC3 TRFRET art,SRC1 TRFRET art,PPARg SRC-1 ag,PPARg SRC3 recr,SRC2 TRFRET art,PPARg SRC-2 ag,PPARg SRC2 conf,PPARg SRC1 conf,PPARg SRC3 ag
Clc1c(-c2ccccc2)nnn1-c1ccccc1,1343,1779,-1.3,-2.9,1506,-3.8,·,·,·
Cc1ccccc1Nc1nc(-c2ccccc2)c(C(=O)Nc2cccnc2)s1,2456*,2835*,24.5*,17.7,1978*,26.5*,44.0*,35.8*,26.4*
CC(=O)N1N=C(c2ccc(Br)cc2)CC1c1cn(C)c2ccccc12 (configuration not stated),2275*,2488*,24.1*,20.4,2079*,28.3*,36.0*,34.5*,23.8
O=C(Nc1ccc(N2CCOCC2)cc1N1CCOCC1)c1ccc([N+](=O)[O-])cc1,·,·,3.3,26.8*,1418,13.9,2.5,-0.2,1.8
CCN1CC(CN(C)Cc2cn(-c3cccc(C)c3)nc2-c2cccc(F)c2)CC1=O (configuration not stated),1797,1674,5.6,3.1,1680,2.5,·,·,·
COc1cc(N=Nc2c(C)n(C)n(-c3ccccc3)c2=O)ccc1N,1714,1943,28.4*,10.6,1662,21.6,1.9,1.7,2.5
O=C1c2ccccc2C(=O)c2c1ccc1c(=O)n(-c3ccccc3)[nH]c21,1724,1572,9.9,2.5,1455,5.9,·,·,·
COC(=O)c1ccc(CSc2ncnc3c2oc2ccccc23)o1,·,·,56.4*,50.4*,1972*,28.6*,44.0*,28.5*,30.5*
Cn1ccnc1SCC(=O)c1ccc([N+](=O)[O-])cc1,1455,1641,5.1,4.0,1457,0.4,·,·,·
O=C(CSc1ncnc2c1nnn2-c1ccc(F)cc1)N1CCN(c2ccccc2)CC1,·,·,5.4,5.1,1657,9.9,·,·,·
NC1=Nc2cccc3cccc1c23,1406,2026,-2.0,10.8,1771,6.4,·,·,·
CCN(CC)c1ccc(/C=C(\C#N)c2nc(-c3cccs3)c(NC(C)=O)s2)cc1,1464,1855,-0.4,-4.1,1570,3.5,·,·,·
Oc1ccccc1CNc1ccc2c(c1)OCCO2,1582,2053,20.6*,7.0,1679,11.5,5.1,2.7,3.2
Cc1ccc(-c2ccc(C3C(C#N)=C(N)Oc4n[nH]c(C)c43)o2)cc1 (configuration not stated),·,·,-1.3,13.9,1479,-7.7,·,·,·
